Rango-impB inh: prevents formation of the Rango-importin beta complex; Q14974; Rango CFP/YFP FRET sensor + importin beta, 45 min; Potency, µM (doses to about 92.2 µM), for the others: at the top dose inhibition of complex formation; 340,000 tested, 0.031% active; calls by dose curve;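 further: 0% = DMSO wells and 100% = buffer wells lacking importin beta; nearly all actives have a fitted effect of over 15% in size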
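Inhibition scored from the CFP 486 nm/YFP 530 nm FRET ratio 45 min after adding 0.125 microM importin beta to 50 nM Rango biosensor preincubated 5 min with compound (room temperature, PBS with DTT, Tween-20, BSA). No-importin wells as positive control.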
Abeta yeast res: restores growth of yeast expressing A-beta42 peptide; yeast expressing A-beta42, growth rescue, OD600, 48 h; response scale: 0% DMSO, 100% iron-clioquinol control; Potency, µM (highest dose often 46.1 µM), most hits filed as activators; 410,000 tested, 0.063% active; AID 1347071; further: nearly all actives have a fitted effect of over 55% in size
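Yeast A-beta toxicity model in growth medium with pinned compounds, 48 h at 30 C; growth read as absorbance at 600 nm. Normalized to FeCl3/clioquinol equimolar mix (positive) and DMSO (negative).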
TDP-43 yeast inh: inhibitors of TDP-43 toxicity in yeast; 410,000 tested, 1.8% active; TDP-43 expressing yeast growth rescue, BacTiter-Glo, 24 h; Potency, µM (series often up to 46.1 µM), inactives show at the top dose growth rescue (activation), usual class: activators; further: % of control where 0% means no effect; nearly all actives have a fitted effect of over 50% in size
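In this qHTS, compounds that restore growth of yeast expressing TDP-43 appear as activators. Cells (OD600=0.02, galactose medium, raffinose-pregrown) are incubated with compound 24 hr at 30 deg C and growth is quantified by BacTiter-Glo.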
Rango release inh: prevents RanGTP from dissociating the Rango-importin beta complex | Biochemical FRET Rango-importin beta, RanGTP-induced dissociation | Potency, µM (series often up to 46.1 µM), without a hit: at the highest dose activity change, negative = inhibition | 340,000 tested, 0.071% active; calls by dose curve; further: % of control where 0% means no effect; nearly all actives have a fitted effect of over 45% in size
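Rango FRET biosensor (snurportin-1 IBB flanked by N-terminal EYFP and C-terminal CFP10) at 0.1 uM, with 0.25 uM importin beta in PBS, 1mM DTT, 0.02% Tween-20, 0.1% BSA. 0.6 uM Ran, 2mM GTP and 0.2 uM RCC1 were then added for 45 min at room temperature. Inhibition read as loss of FRET rise.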
S-ASM inh: blocks human secretory acid sphingomyelinase. placental ASM, HMU-PC fluorogenic substrate, 60 min. Potency, µM (top dose mostly 57.5 µM), inactives show at the highest dose activity change, negative = inhibition, actives largely listed as inhibitors. 340,000 tested, 0.006% active
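qHTS format. ASM enzyme prepared from human placenta hydrolyses the fluorogenic substrate HMU-PC0 (9 uM final) over 60 min at 37 °C after a 10 min compound preincubation.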
aSyn yeast inh: alpha-synuclein toxicity inhibition in yeast. Potency, µM (series often up to 46.1 µM), for the others: at the highest dose growth rescue (activation), hits mostly activators. 370,000 tested, 0.14% active. Yeast expressing alpha-synuclein, growth rescue, BacTiter-Glo, 24 h; further: % of control where 0% means no effect; nearly all actives have a fitted effect of over 65% in size
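Readout is rescue of growth in alpha-synuclein-expressing yeast, so inhibitors of toxicity appear as activators. Growth after 24 hr at 30 deg C in galactose medium is quantified by luminescence.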
Active calls of the source: *; i = inactive; ? = inconclusive; . = not tested or not shown. Compounds with a hit are over-represented: about 2% of the library has one in this group of screens. Unless noted, the call rests on the fitted dose curve; in most records, active means well fitted curve in the direction sought with a large enough effect; inconclusive means small, poorly fitted or top-dose-only effect, or another doubt; inactive means no such curve, though single readings can be large; an effect the other way counts as inactive or inconclusive. Potency means the concentration at half of the fitted maximal effect.

SMILES	Rango-impB inh	Abeta yeast res	TDP-43 yeast inh	Rango release inh	S-ASM inh	aSyn yeast inh
Cc1cccc2sc(N3CCN(C(=O)c4ccco4)CC3)nc12	.	i	11µM*	.	.	.
COc1ccc(C(=O)C[n+]2ccc(Cl)c3ccc(Cl)cc32)cc1	.	.	.	.	.	4%
Cc1c(C=O)c2ccccn2c1C(=O)c1ccccc1	3%	i	?	9%	-6%	18µM*
Nc1ccc(/C=C/c2nc3ccccc3s2)cc1	.	.	.	.	.	13µM*
Cc1cc(NC(=O)c2cccn2-c2nnc(N3CCCCC3)s2)ccc1Br	.	i	1%	.	.	.
CSc1ccc(C(=S)N2CCCCCC2)cc1	-1%	?	11µM*	12%	-4%	-3%
Cc1noc(Cn2c(=O)c3ccccc3n(CC(=O)Nc3cc(Cl)ccc3C)c2=O)n1	.	i	0%	.	.	.
O=C(Nc1cccc(-c2nc3ncccc3o2)c1)c1ccccc1	3%	i	16µM*	10%	0%	0%
O=[N+]([O-])c1ccccc1S(=O)(=O)NCc1ccccn1	.	.	.	.	.	1%
c1ccc(CN(Cc2ccccc2)C(c2ccnc3ccccc23)c2nnnn2-c2ccc3c(c2)OCCO3)cc1 (stereo not given)	.	i	21%	.	.	3%
COc1ccc(NC(=O)Nc2nc3c(s2)CCCC3)cc1	0%	i	14µM*	-12%	-3%	13µM*
Cc1cccc(/C(N)=N/OC(=O)c2cccnc2)c1	-1%	i	11µM*	-3%	5%	-8%
COCCNc1nc2cc(-c3ccsc3)sc2c(=O)n1C	.	i	15%	.	.	-12%
O=C1Nc2ccccc2C(=O)C1(Cl)Cc1ccccc1 (stereo not given)	-2%	i	35µM*	18%	9%	-52%
CSc1ncnc2c1cnn2-c1ccc(C)cc1C	-4%	i	18µM*	0%	3%	-8%
O=C(Nc1ccccn1)c1ccc(COc2ccccc2Cl)o1	-1%	i	22µM*	0%	0%	-9%
Cc1cc(N/N=C/c2ccc(F)cc2)nc(-n2nc(C)cc2C)n1	4%	13µM*	15%	8%	-1%	9%
CCCN(CC(=O)Nc1ccccc1OC)C(=O)c1cc2ccccc2o1	2%	i	19%	9%	-2%	2%
Cc1ccc(SCCNC(=S)Nc2cc(C)ccc2C)cc1	9%	?	14µM*	11%	-1%	4%
COc1cc(OC)c(-c2cc(C(=O)NCc3ccc(F)cc3)c3c(-c4ccccc4)[nH]nc3n2)cc1OC	.	i	26%	.	.	.
Cc1ccc(S(=O)(=O)N[C@@H](Cc2ccccc2)C(=O)CCl)cc1	0%	i	3.2µM*	3%	-5%	-39%
CCc1ccccc1N(c1nc(-c2ccc(OC)c(OC)c2)no1)c1nc(-c2ccc(OC)c(OC)c2)no1	.	i	8%	.	.	.
CCc1cccc(NC(=O)C2CCCN(c3cnccn3)C2)c1 (stereo not given)	3%	.	?	1%	22%	16%
O=C(Nc1ccc(F)cc1F)C1CCCN(c2ncnc3c2nc2n3CCCCC2)C1 (stereo not given)	-5%	i	?	0%	-3%	0%
CC(=O)Nc1ccc(NC(=O)c2nc(SCc3ccccc3F)ncc2Cl)cc1	.	.	.	.	.	32µM*
CC(C)(C)c1ccc(-n2nc(C(N)=O)c(O)cc2=O)cc1	3%	i	16%	-13%	-2%	9%
Cc1ccc(Nc2c3c(nc4nncn24)CCC3)cc1	.	i	16µM*	.	.	.
COc1cc(-c2nc(CCNC(=O)c3ccco3)cs2)cc(OC)c1OC	-2%	i	5%	-3%	4%	-3%
COc1cc(-c2coc3c(C(=O)NCc4ccc(OC)c(OC)c4)cccc23)ccc1O	.	i	14µM*	.	.	?
CCN(C(=O)c1ccc2c(=O)n3c(nc2c1)CCCCC3)c1cc(C)ccc1C	.	i	9%	.	.	.

Screens: PubChem BioAssay, National Center for Advancing Translational Sciences (NCATS)
